Laboratory results: PubChem BioAssay
For some assays here: Measured potencies and affinities stand elsewhere. Calls of active or inactive are those of the source. Unless noted, no rule for the calls is given here.

Experiments:
[1] = antimalarial activity against Dd2 strain (AID 2302;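 active = growth inhibition above 50% at the single 2 µM test dose, taken to imply half-maximal potency below 2 µM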;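 also: 0% = DMSO untreated growth and 100% = chloroquine plus artemisinin killed control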); settings: P. falciparum Dd2 in RBCs, LDH growth readout, 72 h; at 2 µM; hits give high values
[2] = HepG2 cytotoxicity, primary screen, cytotoxicity control for P. falciparum antimalarial project, cell-based, ATP luminescence (AID 2303;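 active = inhibition above 50%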;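 also: 0% = DMSO wells and 100% = digitonin-killed cells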); settings: HepG2 viability, 24-48 h, at 10 µM, hits give high values
[3] = molecular target: L-lactate dehydrogenase (Plasmodium falciparum (isolate CDC / Honduras)) (UniProt Q27743); assay: PfLDH activity inhibition – cell lysate, 3D7 strain, counter-screen for P. falciparum growth inhibition project (AID 2304);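 also: 0% = vehicle and 100% = reference inhibitor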; settings: P. falciparum 3D7 crude extract, LDH APAD/NBT absorbance; at 2 µM; hits give high values
[4] = inhibition of 3D7 malaria parasite growth – strain 3D7 (AID 2306);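 also: 0% = DMSO wells and 100% = chloroquine plus artemisinin control wells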; settings: P. falciparum 3D7 erythrocytic growth, LDH absorbance, 72 h; at 2 µM; hits give high values
[5] = molecular target: Calcium-dependent protein kinase 1 (Plasmodium falciparum (isolate 3D7)) (UniProt P62344); assay: PfCDPK1 kinase inhibitors, biochemical, TCAMS library (AID 1159585; cut-off not given, nearly all actives have IC50 up to about 0.98 µM;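 also: inhibitors leave more ATP so luminescence rises with inhibition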); settings: recombinant PfCDPK1, Kinase-Glo ATP depletion luminescence
[6] = molecular target: Plasmodium falciparum protein kinase 6 (PK6, PF3D7_1337100) (UniProt Q8IDW1); assay: PfPK6 kinase inhibitors, biochemical, TCAMS library (AID 1159586); settings: recombinant PfPK6, Kinase-Glo ATP depletion luminescence
[7] = molecular target: Protein kinase 7 (PK7), Plasmodium falciparum 3D7 (PF3D7_0213400) (UniProt Q7YTF7); assay: inhibition of Plasmodium PK7 catalytic activity – biochemical, TCAMS antimalarial set, Kinase-Glo luminescence (AID 1159587); settings: recombinant PfPK7, Kinase-Glo ATP depletion luminescence
[8] = molecular target: Calcium-dependent protein kinase 4 (Plasmodium falciparum (isolate 3D7)) (UniProt Q8IBS5); assay: PfCDPK4 kinase inhibitors, biochemical, TCAMS library (AID 1159588; cut-off not given, nearly all actives have IC50 up to about 0.91 µM); settings: recombinant PfCDPK4, Kinase-Glo ATP depletion luminescence
Sequence of Calcium-dependent protein kinase 4 (Plasmodium falciparum (isolate 3D7)) (Q8IBS5 whole entry, looked up): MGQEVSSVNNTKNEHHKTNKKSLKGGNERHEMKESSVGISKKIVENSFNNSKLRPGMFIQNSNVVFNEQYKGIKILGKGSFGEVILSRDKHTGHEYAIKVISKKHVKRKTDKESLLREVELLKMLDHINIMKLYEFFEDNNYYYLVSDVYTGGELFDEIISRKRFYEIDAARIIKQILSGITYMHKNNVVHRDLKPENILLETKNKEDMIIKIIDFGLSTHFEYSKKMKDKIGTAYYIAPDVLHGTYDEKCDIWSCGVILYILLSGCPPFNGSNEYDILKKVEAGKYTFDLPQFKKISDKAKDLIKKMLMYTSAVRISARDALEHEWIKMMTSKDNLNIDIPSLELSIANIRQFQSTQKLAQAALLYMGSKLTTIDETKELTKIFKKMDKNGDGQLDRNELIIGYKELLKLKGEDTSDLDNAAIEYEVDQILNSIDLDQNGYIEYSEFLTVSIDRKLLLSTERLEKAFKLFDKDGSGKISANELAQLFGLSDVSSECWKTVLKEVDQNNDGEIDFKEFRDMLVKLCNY

Sequence of Protein kinase 7 (PK7), Plasmodium falciparum 3D7 (PF3D7_0213400) (Q7YTF7 1-343): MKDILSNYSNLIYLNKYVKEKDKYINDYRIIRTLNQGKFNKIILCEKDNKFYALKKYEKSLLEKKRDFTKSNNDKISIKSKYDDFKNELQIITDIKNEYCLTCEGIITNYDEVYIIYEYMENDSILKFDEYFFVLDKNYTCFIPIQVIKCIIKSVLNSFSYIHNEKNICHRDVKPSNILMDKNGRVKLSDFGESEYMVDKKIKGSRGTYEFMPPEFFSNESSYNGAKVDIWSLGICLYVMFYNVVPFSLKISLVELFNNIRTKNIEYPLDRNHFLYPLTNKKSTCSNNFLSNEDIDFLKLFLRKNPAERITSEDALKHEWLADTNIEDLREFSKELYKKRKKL
Sequence of L-lactate dehydrogenase (Plasmodium falciparum (isolate CDC / Honduras)) (Q27743 whole entry, looked up): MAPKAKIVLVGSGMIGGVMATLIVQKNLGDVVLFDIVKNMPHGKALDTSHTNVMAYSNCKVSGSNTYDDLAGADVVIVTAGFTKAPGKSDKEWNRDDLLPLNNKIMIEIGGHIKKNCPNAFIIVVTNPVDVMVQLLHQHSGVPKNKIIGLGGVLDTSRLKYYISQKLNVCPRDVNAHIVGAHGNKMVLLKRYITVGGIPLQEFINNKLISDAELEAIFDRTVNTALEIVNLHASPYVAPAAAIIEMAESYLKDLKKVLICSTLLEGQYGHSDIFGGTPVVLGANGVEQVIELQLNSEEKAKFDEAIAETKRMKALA
Sequence of Calcium-dependent protein kinase 1 (Plasmodium falciparum (isolate 3D7)) (P62344 whole entry, looked up): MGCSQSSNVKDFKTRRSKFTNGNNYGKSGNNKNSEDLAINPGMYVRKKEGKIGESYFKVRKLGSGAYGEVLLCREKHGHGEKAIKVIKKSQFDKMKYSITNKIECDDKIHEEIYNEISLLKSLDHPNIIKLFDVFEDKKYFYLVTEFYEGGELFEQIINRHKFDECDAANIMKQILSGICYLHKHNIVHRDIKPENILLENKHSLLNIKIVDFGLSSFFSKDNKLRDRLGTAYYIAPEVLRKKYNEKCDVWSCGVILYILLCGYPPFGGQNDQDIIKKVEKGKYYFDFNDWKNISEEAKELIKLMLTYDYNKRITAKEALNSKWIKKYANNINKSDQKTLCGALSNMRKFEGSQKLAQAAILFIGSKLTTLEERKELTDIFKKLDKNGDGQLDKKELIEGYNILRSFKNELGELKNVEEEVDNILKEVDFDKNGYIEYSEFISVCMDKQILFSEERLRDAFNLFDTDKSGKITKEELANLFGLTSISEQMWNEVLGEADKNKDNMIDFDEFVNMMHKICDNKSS
Sequence of Plasmodium falciparum protein kinase 6 (PK6, PF3D7_1337100) (Q8IDW1 1-305): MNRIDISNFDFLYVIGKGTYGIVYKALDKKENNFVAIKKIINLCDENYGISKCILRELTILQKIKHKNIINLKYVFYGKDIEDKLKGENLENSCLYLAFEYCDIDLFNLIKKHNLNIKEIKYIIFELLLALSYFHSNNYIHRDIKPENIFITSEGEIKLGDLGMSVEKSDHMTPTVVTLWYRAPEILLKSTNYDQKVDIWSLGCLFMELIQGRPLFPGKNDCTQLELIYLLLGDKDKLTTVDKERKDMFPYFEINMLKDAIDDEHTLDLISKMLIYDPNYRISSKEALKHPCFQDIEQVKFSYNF

Cc1cc(O)c2c3c1C(=O)C=C1C3c3c(c(O)cc(O)c3C(=O)C1(C)C)C2=O (stereo not given)
inactive: growth inhibition [1] 46% | inhibition [2] 45% | inhibition [3] -3% | outcome [5] | outcome [6] | outcome [7] | outcome [8]
active: growth inhibition [4] 98%

Fc1ccc(Nc2ccnc3cc(-c4ccc(CNCCN5CCOCC5)o4)ccc23)c(Cl)c1
active: growth inhibition [1] 99% | growth inhibition [4] 100%
inactive: inhibition [2] 34% | inhibition [3] -1% | outcome [5] | outcome [6] | outcome [7] | outcome [8]

CS(=O)(=O)c1ccc(CNCc2ccc(-c3ccc(-c4nc5ccc(F)cc5[nH]4)s3)cc2)cc1
active: growth inhibition [1] 97% | growth inhibition [4] 102%
inactive: inhibition [2] 22% | inhibition [3] 0% | outcome [5] | outcome [6] | outcome [7] | outcome [8]

CCN(CC)CCN(Cc1ccc(-c2ccc(C(F)(F)F)cc2)cc1)C(=O)Cn1c(CCc2cccc(F)c2F)c(C)c(=O)c2ccccc21
inactive: inhibition [3] 3% | outcome [5] | outcome [6] | outcome [7] | outcome [8]
active: growth inhibition [1] 52% | inhibition [2] 61% | growth inhibition [4] 87%

COc1ccc(CNC2CCN(C)CC2)cc1-c1ccc(S(=O)(=O)NCC2CCCO2)s1 (stereo not given)
inactive: growth inhibition [1] 18% | inhibition [2] 18% | inhibition [3] 5% | outcome [5] | outcome [6] | outcome [7] | outcome [8]
active: growth inhibition [4] 95%

CCNc1cc(C)nc(Nc2ccccc2)n1
inactive: growth inhibition [1] 8% | inhibition [2] 16% | inhibition [3] -1% | outcome [5] | outcome [6] | outcome [7] | outcome [8]
active: growth inhibition [4] 92%

COc1cc(Br)c(NC(=O)Nc2ccc(C(F)(F)F)c(O[C@@H]3CCN(C)C3)c2)cc1OC
inactive: growth inhibition [1] 27% | inhibition [2] 10% | inhibition [3] -1% | outcome [5] | outcome [6] | outcome [7] | outcome [8]
active: growth inhibition [4] 97%

c1cc(-c2ccc(CNC3CC3)cc2)cc(-c2nc3ccccc3[nH]2)c1
inactive: growth inhibition [1] 8% | inhibition [2] 17% | inhibition [3] 1% | outcome [5] | outcome [6] | outcome [7] | outcome [8]
active: growth inhibition [4] 96%

O=C(/C=C/c1ccc(Cl)c(Cl)c1)NCCCCCN1CCC(NC(=O)Nc2ccc(OC(F)F)cc2)CC1
active: growth inhibition [4] 101%
inactive: growth inhibition [1] 18% | inhibition [2] 33% | inhibition [3] 6% | outcome [5] | outcome [6] | outcome [7] | outcome [8]

Cc1cc(SC(C)(C)C)cc2c(Cl)c(C(N)=O)cnc12
active: growth inhibition [1] 98% | inhibition [2] 83% | growth inhibition [4] 98%
inactive: inhibition [3] 0% | outcome [5] | outcome [6] | outcome [7] | outcome [8]

NC(N)=Nc1ccc(OCCCCCOc2ccc(N=C(N)N)cc2Br)c(Br)c1
active: growth inhibition [1] 95% | growth inhibition [4] 92%
inactive: inhibition [2] 27% | inhibition [3] 0% | outcome [5] | outcome [6] | outcome [7] | outcome [8]

CCC(C)CN1CCCN(c2ccc(NC(=O)c3cccs3)cc2)CC1 (stereo not given)
inactive: inhibition [2] 4% | inhibition [3] -2% | outcome [5] | outcome [6] | outcome [7] | outcome [8]
active: growth inhibition [1] 95% | growth inhibition [4] 91%

CCCN(CCC)C(=O)c1cc(C(=O)N[C@@H](Cc2ccccc2)[C@H](O)CNC(C)(C)c2cccc(C(F)(F)F)c2)cc(N2CCCCS2(=O)=O)c1
active: growth inhibition [1] 98% | growth inhibition [4] 99%
inactive: inhibition [2] 19% | inhibition [3] -4% | outcome [5] | outcome [6] | outcome [7] | outcome [8]

O=C(c1ccccc1F)N(Cc1ccc(Cl)cc1)c1ccccn1
inactive: inhibition [2] -3% | inhibition [3] 1% | outcome [5] | outcome [6] | outcome [7] | outcome [8]
active: growth inhibition [1] 58% | growth inhibition [4] 84%

CN(C)c1ccc(-c2csc(C(=O)NC3CCN(CCC(C)(C)C)C3)c2)cc1 (stereo not given)
inactive: growth inhibition [1] 36% | inhibition [2] 20% | inhibition [3] 2% | outcome [5] | outcome [6] | outcome [7] | outcome [8]
active: growth inhibition [4] 95%

COc1cc(F)c2nccc([C@@H](O)CN3CCC(NCc4ccc5c(n4)NC(=O)CS5)CC3)c2c1
inactive: growth inhibition [1] 25% | inhibition [2] 23% | inhibition [3] -4% | outcome [5] | outcome [6] | outcome [7] | outcome [8]
active: growth inhibition [4] 103%

COc1ccc(-c2nnc(Sc3ccc(C#N)c([N+](=O)[O-])c3)n2CCC(C)C)cc1
inactive: inhibition [2] 15% | inhibition [3] 5% | outcome [5] | outcome [6] | outcome [7] | outcome [8]
active: growth inhibition [1] 53% | growth inhibition [4] 89%

Cc1c(CNCCCNc2cc(=O)c3ccccc3[nH]2)sc(/C=N/O)c1Br
inactive: growth inhibition [1] -2% | inhibition [2] 0% | inhibition [3] 6% | outcome [5] | outcome [6] | outcome [7] | outcome [8]
active: growth inhibition [4] 82%

O=C(Nc1ccc2c(c1)CNCC2)c1ccc(-c2ccc(Cl)cc2)cc1
inactive: growth inhibition [1] 28% | inhibition [3] 6% | outcome [5] | outcome [6] | outcome [7] | outcome [8]
active: inhibition [2] 52% | growth inhibition [4] 96%

N#Cc1ccc(CN2CCCN(Cc3cccc(NC(=O)c4ccc(-c5ccccc5)cc4)c3)CC2)cc1
inactive: growth inhibition [1] 12% | inhibition [2] 33% | inhibition [3] 0% | outcome [5] | outcome [6] | outcome [7] | outcome [8]
active: growth inhibition [4] 88%

CCc1ccc(-c2nc3cc(NC(=O)c4ccc([N+](=O)[O-])o4)ccc3o2)cc1
inactive: inhibition [2] 4% | inhibition [3] 3% | outcome [5] | outcome [6] | outcome [7] | outcome [8]
active: growth inhibition [1] 80% | growth inhibition [4] 97%

COc1ccc2nc(C)cc(Nc3ccc(Oc4ccc(Br)c5ccccc45)c(Cl)c3)c2c1
active: growth inhibition [1] 101% | inhibition [2] 100% | growth inhibition [4] 100%
inactive: inhibition [3] -3% | outcome [5] | outcome [6] | outcome [7] | outcome [8]

O=C(/C=C/c1ccc(I)cc1)NCCCCCN1CCC(c2c[nH]c3ccccc23)CC1
active: growth inhibition [4] 95%
inactive: growth inhibition [1] 2% | inhibition [2] 43% | inhibition [3] -4% | outcome [5] | outcome [6] | outcome [7] | outcome [8]

O=C(Nc1ccc(-c2ccccc2)cc1)Nc1cccc(Cn2ncc(N3CCCNCC3)c(Cl)c2=O)c1
active: growth inhibition [1] 52% | growth inhibition [4] 102%
inactive: inhibition [2] 14% | inhibition [3] -1% | outcome [5] | outcome [6] | outcome [7] | outcome [8]

O[C@H]1[C@H](OCc2ccc(-c3ccccc3)cc2)CC[C@@H]1N1CCCCC1
active: growth inhibition [1] 101% | growth inhibition [4] 96%
inactive: inhibition [2] 9% | inhibition [3] 9% | outcome [5] | outcome [6] | outcome [7] | outcome [8]

CC1(C)N=C(N)N=C(N)N1OCCCCON1C(N)=NC(N)=NC1(C)C
inactive: inhibition [3] 4% | outcome [5] | outcome [6] | outcome [7] | outcome [8]
active: growth inhibition [1] 95% | inhibition [2] 54% | growth inhibition [4] 97%

CCc1nonc1NC(=O)c1oc2c(C)c(C)ccc2c1C
inactive: inhibition [2] 1% | inhibition [3] -3% | outcome [5] | outcome [6] | outcome [7] | outcome [8]
active: growth inhibition [1] 64% | growth inhibition [4] 89%

COc1cc2nc(N3CCN(C(=O)c4c(Cl)nsc4-c4ccccc4Cl)CC3)nc(N)c2cc1OC
inactive: inhibition [3] -6% | outcome [5] | outcome [6] | outcome [7] | outcome [8]
active: growth inhibition [1] 101% | inhibition [2] 57% | growth inhibition [4] 100%

O=C(/C=C/c1ccc(Cl)c(Cl)c1)NCCCCCN1CCCC(CNS(=O)(=O)c2cccc(C(F)(F)F)c2)C1 (stereo not given)
active: inhibition [2] 73% | growth inhibition [4] 92%
inactive: growth inhibition [1] 0% | inhibition [3] 5% | outcome [5] | outcome [6] | outcome [7] | outcome [8]

COc1ccc(C(=O)NCc2ccccc2-c2ccc(C(C)(C)C)cc2)cc1O
active: growth inhibition [1] 97% | growth inhibition [4] 99%
inactive: inhibition [2] 10% | inhibition [3] 1% | outcome [5] | outcome [6] | outcome [7] | outcome [8]

O=C(C=Cc1ccc(Cl)c(Cl)c1)NCCCCCN1CCC(CCNC(=O)c2sc3ccccc3c2Cl)CC1
active: growth inhibition [4] 88%
inactive: growth inhibition [1] 6% | inhibition [2] 27% | inhibition [3] -5% | outcome [5] | outcome [6] | outcome [7] | outcome [8]

O=C(NC1CCCCCC1)C1CCCN(C(=O)c2ccc(O)c(-c3ccc(Cl)c(Cl)c3)c2)C1 (stereo not given)
inactive: growth inhibition [1] 21% | inhibition [2] 5% | inhibition [3] -2% | outcome [5] | outcome [6] | outcome [7] | outcome [8]
active: growth inhibition [4] 98%

COc1cc(OC)c(NC(=O)C2c3ccccc3C(=O)N(C)C2c2cccs2)cc1Cl (stereo not given)
inactive: inhibition [2] 4% | inhibition [3] -5% | outcome [5] | outcome [6] | outcome [7] | outcome [8]
active: growth inhibition [1] 52% | growth inhibition [4] 99%

CCCN(Cc1nnc(-c2cccs2)o1)C(=O)C1COc2ccccc2O1 (stereo not given)
active: growth inhibition [4] 87%
inactive: growth inhibition [1] 49% | inhibition [2] 1% | inhibition [3] 0% | outcome [5] | outcome [6] | outcome [7] | outcome [8]

CC(C)(C)c1cc(C(=O)N2CCN(c3ccc(C(F)(F)F)cn3)CC2)n(Cc2ccc(F)cc2)n1
active: growth inhibition [4] 88%
inactive: growth inhibition [1] 26% | inhibition [2] 4% | inhibition [3] -1% | outcome [5] | outcome [6] | outcome [7] | outcome [8]

CCc1c(C)nc(-n2nc(C)cc2NC(=O)CC(c2ccccc2)c2ccccc2)[nH]c1=O
active: growth inhibition [1] 98% | growth inhibition [4] 97%
inactive: inhibition [2] 41% | inhibition [3] -3% | outcome [5] | outcome [6] | outcome [7] | outcome [8]

COc1ccc(NC(=O)N2CCCN(CCCCCNC(=O)/C=C/c3ccc(Cl)cc3)CC2)cc1Cl
active: growth inhibition [4] 97%
inactive: growth inhibition [1] 1% | inhibition [2] 15% | inhibition [3] 1% | outcome [5] | outcome [6] | outcome [7] | outcome [8]

CN1CCC(NCc2ccc(-c3cnc(NCc4ccccc4)nc3)cc2)CC1
active: growth inhibition [1] 64% | growth inhibition [4] 91%
inactive: inhibition [2] 23% | inhibition [3] 4% | outcome [5] | outcome [6] | outcome [7] | outcome [8]

O=C(c1ccc(Br)o1)N1N=C(c2cccs2)CC1c1ccc(Br)cc1 (stereo not given)
inactive: growth inhibition [1] 45% | inhibition [2] 5% | inhibition [3] -4% | outcome [5] | outcome [6] | outcome [7] | outcome [8]
active: growth inhibition [4] 96%

O=C(c1ccc([N+](=O)[O-])o1)N1CCN(c2nc3c(Cl)cccc3s2)CC1
inactive: inhibition [2] -12% | inhibition [3] 6% | outcome [5] | outcome [6] | outcome [7] | outcome [8]
active: growth inhibition [1] 87% | growth inhibition [4] 91%
